SNCA expr inh: SNCA gene expression inhibition | Potency, µM (highest dose often 57.2 µM), inactives show top-dose activity change, negative = inhibition, usual class: inhibitors | 140,000 tested, 0.17% active | HEK-293 SNCA-luciferase knock-in, luminescence, 24 h;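 note: potency is the fitted concentration of half-maximal effect; plate controls were DMSO cells for no effect and cell-free wells for full effect; nearly all actives have a fitted effect of over 45% in size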
IP6K1 inhibitor: IP6K1 kinase inhibition. Q92551. IP6K1 kinase, ADP-Glo luminescence, 2 h; stronger effect = lower value. activity change, % (series mostly up to about 58 µM). 140,000 tested, 0.81% active. AID 1645851; in the data active = activity change below about -25%; note: % is set by controls: 0 for no effect and ±100 for the full control effect
Target sequence (Q92551 whole entry, looked up): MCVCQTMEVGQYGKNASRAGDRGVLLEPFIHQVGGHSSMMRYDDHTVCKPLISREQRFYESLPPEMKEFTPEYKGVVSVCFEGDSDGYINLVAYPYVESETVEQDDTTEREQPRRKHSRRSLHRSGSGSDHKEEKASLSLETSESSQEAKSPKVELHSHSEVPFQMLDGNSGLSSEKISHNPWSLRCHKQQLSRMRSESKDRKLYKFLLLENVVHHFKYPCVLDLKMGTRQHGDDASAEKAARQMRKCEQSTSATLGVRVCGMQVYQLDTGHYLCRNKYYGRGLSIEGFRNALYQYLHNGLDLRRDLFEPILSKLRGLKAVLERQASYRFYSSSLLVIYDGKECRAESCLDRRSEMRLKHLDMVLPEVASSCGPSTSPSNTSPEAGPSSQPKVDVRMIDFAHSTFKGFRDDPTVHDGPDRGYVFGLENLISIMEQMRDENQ
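ADP-Glo luminescence measures ADP made by human IP6K1 during a 2 h RT reaction with ATP/IP6 (mix at 1.3 mM/130 uM); top library doses 57.5 and 19.1 uM final.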
KDM5B inhibitor: inhibitors of human KDM5B histone demethylase | Q9UGL1 | KDM5B demethylase, FDH-coupled NADH fluorescence (FDH is formaldehyde dehydrogenase) | Potency, µM (series often up to 57.7 µM), usual class: inhibitors | 220,000 tested, 2.6% active; note: potency is the fitted concentration of half-maximal effect; 0% is about no effect; nearly all actives have a fitted effect of over 70% in size
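Here, H3K4me3 peptide (12.5 µM in substrate mix) is demethylated by KDM5BΔAP, 200 nM final, after 10 min compound exposure. Formaldehyde product is coupled through FDH (0.25 U/mL in mix) to NADH fluorescence; 30-min ΔRFU feeds dose-response curves.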
SNCA viab count: counter-screen for SNCA expression inhibitors: cell viability | HEK-293-SNCA-luc viability, GF-AFC fluorescence, 24 h | Potency, µM (titrated, usually from 57.1 µM), for inactives: at the highest dose activity change, negative = cytotoxicity, most hits filed as cytotoxic | 150,000 tested, 0.12% active | AID 1671193;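 note: potency is the fitted concentration of half-maximal effect; 0% = DMSO-treated cells and -100% = medium-only wells without cells; nearly all actives have a fitted effect of over 30% in size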
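Cytotoxicity counterscreen: after 24 h compound treatment of genome-edited SNCA-luciferase HEK-293 cells, live-cell protease substrate GF-AFC read by fluorescence after 30 min; activity scaled between DMSO (0%) and medium-only (-100%), curves Hill-fitted.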
* marks the source's active call; other numbers are inactive results; ! = not active in a repeat; [ ] = remark or other dose. Sampled rows, rich in hits. Any-hit rate of the full collection: about 3%. Unless noted, calls come from the whole dose curve; as a rule, active = well fitted curve in the direction sought with a large enough effect; inconclusive = small, poorly fitted or top-dose-only effect, or another doubt; inactive = no such curve, though single readings can be large; an effect the other way counts as inactive or inconclusive.

For C=CCCC(CN1CCCOCC1)Oc1cc(C#N)ccn1 (stereo unspecified) the results were SNCA expr inh -23%, IP6K1 inhibitor -8, KDM5B inhibitor 28µM* and SNCA viab count 1%.
Screening O=c1ncn(Cc2ccccc2)c2ccc(-c3ccc(F)cc3)nc12 returned SNCA expr inh 52%[87.6 µM], IP6K1 inhibitor 13, KDM5B inhibitor 35µM* and SNCA viab count 10%[87.6 µM].
Screening O=C(c1cccc2[nH]ccc12)N1CCC(n2cc(-c3nc(-c4ccccc4)no3)nn2)CC1 returned SNCA expr inh 8%, IP6K1 inhibitor 2, KDM5B inhibitor 28µM* and SNCA viab count -17%.
For CCOC(=O)[C@H]1[C@@H](O)C(=O)N(Cc2ccccc2)C12CCN(C(=O)CC(C)(C)C)CC2 the results were IP6K1 inhibitor 2.
`O=C(CC1C(=O)NCCN1Cc1ccc(-c2ccccc2)cc1)NCc1ccco1` (stereo unspecified) gave SNCA expr inh -14%, IP6K1 inhibitor -23, KDM5B inhibitor 25µM* and SNCA viab count 1%.
Screening COc1ccc(Cl)cc1-c1ccc2c(c1)C(=O)N1CCN(C(=O)c3ccco3)C[C@H]1C(=O)N2 returned SNCA expr inh 0%, IP6K1 inhibitor 17, KDM5B inhibitor 35µM* and SNCA viab count -2%.
`O=C(c1ccc2nnc(-c3ccc(Cl)cc3)n2c1)N1CCN(Cc2ccccc2)CC1` gave SNCA expr inh inconclusive, IP6K1 inhibitor 5 and SNCA viab count -16%.
For Cn1nc(-c2cccc(F)c2)c(N2CCCCC2)c1NC(=O)Nc1ccccc1 the results were SNCA expr inh inconclusive, IP6K1 inhibitor 3 and SNCA viab count -18%.
Screening COCCC1(NS(=O)(=O)c2ccccc2)CCN(S(C)(=O)=O)CC1 returned SNCA expr inh 1%, IP6K1 inhibitor -5, KDM5B inhibitor inactive and SNCA viab count 0%.
For O=C(NCc1ccccn1)C1CCN(Cc2cc3n(n2)CCCNC3)CC1 the results were SNCA expr inh 14%, IP6K1 inhibitor -4, KDM5B inhibitor inactive and SNCA viab count -2%.
COc1ccccc1-n1nc(-c2c(C)nc3scc(CC(=O)NCCC(C)C)n3c2=O)cc1C was read as SNCA expr inh 9%, IP6K1 inhibitor -1, KDM5B inhibitor 28µM* and SNCA viab count 8%.
`Cc1ccc(-c2cc3c(=O)n(CCNC(=O)c4ccc(N(C)C)cc4)ccn3n2)c(C)c1` gave SNCA expr inh 95%, IP6K1 inhibitor 0, KDM5B inhibitor 28µM* and SNCA viab count 0%.
Screening Cn1ncc(N2CCOC(CCNc3cnc4ccccc4n3)C2)cc1=O (stereo unspecified) returned SNCA expr inh 24%, IP6K1 inhibitor -15, KDM5B inhibitor 32µM* and SNCA viab count 4%.
`O=C(NCc1nnc2c(-c3nc(C4CC4)no3)cccn12)c1ccc(F)c(F)c1` gave SNCA expr inh -8%, IP6K1 inhibitor 7, KDM5B inhibitor inconclusive and SNCA viab count -8%.
`O=C1C(Oc2ccc(F)cc2)C2(CCCCC2)N1Cc1ccc(F)cc1` (stereo unspecified) gave SNCA expr inh -23%, IP6K1 inhibitor -7 and SNCA viab count inconclusive.
O=C1NC(=NC2CCCC2)C2(CCCN(CC3CCCCC3)C2)N1c1cc(F)cc(F)c1 (stereo unspecified) was read as SNCA expr inh -16%, IP6K1 inhibitor -11, KDM5B inhibitor inconclusive and SNCA viab count inconclusive.
Screening COc1cccc(-c2ccc(C(=O)NCCN[S+](=O)([O-])c3c(C)noc3C)cc2)c1 returned IP6K1 inhibitor -13.
`COc1cccc(N2C(=O)NC(=NC3CCCCC3)C23CCN(C(=O)c2ccccc2)CC3)c1` gave SNCA expr inh 20%, IP6K1 inhibitor -9, KDM5B inhibitor inactive and SNCA viab count 7%.
Screening O=C(NCC1Cn2cccc2CN1Cc1ccccc1)c1ccoc1 (stereo unspecified) returned SNCA expr inh 62%, IP6K1 inhibitor -12, KDM5B inhibitor 28µM* and SNCA viab count -1%.
COc1ccc(-n2c(=O)c(C(=O)NCc3ccc(F)cc3)nc3cccnc32)cc1 was read as SNCA expr inh -2%, IP6K1 inhibitor 5 and SNCA viab count -4%.
`COC(=O)C[C@@H]1CCN(C(=O)COc2ccccc2)C[C@@H]1CC1=NCCc2cc(OC)c(OC)cc21` gave SNCA expr inh -22%, IP6K1 inhibitor -1, KDM5B inhibitor 25µM* and SNCA viab count -12%.
O=C(NCc1cccs1)c1nc(-c2ccsc2)c2ccccn12 was read as SNCA expr inh 20%[87.6 µM], IP6K1 inhibitor 0, KDM5B inhibitor 40µM* and SNCA viab count 3%[87.6 µM].
`COc1ccccc1-c1cccc(C(=O)N2CCN([S+](=O)([O-])c3ccc(C)cc3)CC2)c1` gave SNCA expr inh 13%, IP6K1 inhibitor 16 and SNCA viab count 7%[12.5 µM].
Screening CCCCNC(=O)Cc1csc2nc(C)c(-c3cc(C)n(-c4cc(F)ccc4C)n3)c(=O)n12 returned SNCA expr inh -9%, IP6K1 inhibitor 5, KDM5B inhibitor inconclusive and SNCA viab count -15%.
For COc1ccc(F)cc1-c1cccc(C(=O)NCCNC(=O)c2ccccc2F)c1 the results were SNCA expr inh 28%, IP6K1 inhibitor 6 and SNCA viab count 6%.
`O=C(Nc1cccc(C(F)(F)F)c1)c1cc(-c2ccc(Cl)cc2)on1` gave SNCA expr inh 2%, IP6K1 inhibitor 7, KDM5B inhibitor inactive and SNCA viab count 4%.
Screening Cc1nn(-c2ccc(C(C)C)cc2)c(C)c1[C@@H]1C=C[C@@H](NC(=O)NCc2ccccc2)C1 returned SNCA expr inh inconclusive, IP6K1 inhibitor -4, KDM5B inhibitor inactive and SNCA viab count inconclusive.
COc1cccc(-c2ccc(C(=O)N3CCC(NC(=O)Cc4cccc(Cl)c4)CC3)cc2)c1 was read as SNCA expr inh -15%, IP6K1 inhibitor 10 and SNCA viab count -3%.
`COc1ccc(NC(=O)Nc2ccc(C)n(CC(=O)Nc3ccc(C)c(C)c3)c2=O)cc1` gave SNCA expr inh 63%, IP6K1 inhibitor -1, KDM5B inhibitor 18µM* and SNCA viab count 1%.
Screening Cc1ccc(-c2nc3cnccn3c2NCCC(=O)O)cc1 returned SNCA expr inh 2%, IP6K1 inhibitor -1, KDM5B inhibitor 28µM* and SNCA viab count inconclusive.
For O=C(c1cc(-c2ccccc2)n[nH]1)N1CCc2c(nc3cc[nH]n3c2=O)C1 the results were SNCA expr inh 1%, IP6K1 inhibitor 9, KDM5B inhibitor 22µM* and SNCA viab count 11%.
CNC(=O)c1cc(C2CC2)nc2c1c(C1CCN([S+](=O)([O-])c3cccc(C(F)(F)F)c3)CC1)nn2C was read as IP6K1 inhibitor -14.
For O=C(C1CC1)N1CCN(c2nccc(Nc3ccccc3F)n2)CC1 the results were SNCA expr inh 136%[87.6 µM], IP6K1 inhibitor 4 and SNCA viab count 1%[87.6 µM].
COc1cccc(-c2ccc(CN3CCCC3C(=O)NCc3ccccc3)cc2)c1 (stereo unspecified) was read as SNCA expr inh -9%, IP6K1 inhibitor -3 and SNCA viab count -16%.
Screening Cc1cc2cc(-c3c(C)noc3C)nc(Nc3ccc(F)cc3)c2o1 returned SNCA expr inh -19%[87.6 µM], IP6K1 inhibitor 12, KDM5B inhibitor 32µM* and SNCA viab count -12%[87.6 µM].
